Experimental data: PubChem BioAssay AID1159580 (chemical genetic matrix, 2015)
Among all 5,500 compounds or so, about 2,000 (36%) were called active. About 18% were inconclusive and are not listed. Cut-off read from the data, not from the text of the source: active = normalized growth mostly below about 0.91 (no sharp cut-off); inconclusive = no clear call, values can overlap the other calls; inactive = mostly above about 0.92. Some of the results follow.

Assay: chemical genetic growth profiling, strain panel (AID 1159580);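 note: tested at 20 µM; growth read once vehicle control cultures reached saturation at 30 °C; 1 = growth at the plate median or of vehicle wells; lower values mean less growth of the strain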
Conditions: growth OD

Measured: normalized growth

NC(=O)NC1NC(=O)NC1=O (configuration not stated)
inactive: S. cerevisiae deletion strains, locus YJR075W, strain HOC1, hits give low values 1.01 | S. cerevisiae deletion strains, locus YKL009W, strain mrt4, hits give low values 0.989 | S. cerevisiae deletion strains, locus YKL068W, hits give low values 0.987 | S. cerevisiae deletion strains, locus YKL085W, strain MDH1 (second series), hits give low values 0.981 | S. cerevisiae deletion strains, locus YKL085W, strain MDH1, hits give low values 0.981 | S. cerevisiae deletion strains, locus YKL160W, strain elf1, hits give low values 0.979 | S. cerevisiae deletion strains, locus YKL190W, strain CNB1, hits give low values 0.997 | S. cerevisiae deletion strains, locus YKR001C, strain vps1, hits give low values 0.984 | S. cerevisiae deletion strains, locus YKR026C, strain gcn3, hits give low values 1 | S. cerevisiae deletion strains, locus YKR091W, strain srl3, hits give low values 1 | S. cerevisiae deletion strains, locus YLL001W, strain dnm1, hits give low values 1 | S. cerevisiae deletion strains, locus YLL026W, hits give low values 1.01 | S. cerevisiae deletion strains, locus YLL041C, strain sdh2, hits give low values 1 | S. cerevisiae deletion strains, locus YLR027C, strain aat2, hits give low values 1 | S. cerevisiae deletion strains, locus YLR039C, strain RIC1, hits give low values 1.03 | S. cerevisiae deletion strains, locus YLR058C, strain SHM2, hits give low values 0.99 | S. cerevisiae deletion strains, locus YLR102C, strain apc9, hits give low values 0.987 | S. cerevisiae deletion strains, locus YLR113W, strain HOG1, hits give low values 1.04 | S. cerevisiae deletion strains, locus YLR221C, strain rsa3, hits give low values 0.998 | S. cerevisiae deletion strains, locus YLR258W, strain gsy2, hits give low values 1 | S. cerevisiae deletion strains, locus YLR262C, strain YPT6 (second series), hits give low values 1.02 | S. cerevisiae deletion strains, locus YLR262C, strain YPT6, hits give low values 0.965 | S. cerevisiae deletion strains, locus YLR268W, strain sec22, hits give low values 0.917 | S. cerevisiae deletion strains, locus YLR320W, strain mms22, hits give low values 1 | S. cerevisiae deletion strains, locus YLR330W, strain CHS5, hits give low values 0.991 | S. cerevisiae deletion strains, locus YLR342W, strain FKS1 (second series), hits give low values 1.06 | S. cerevisiae deletion strains, locus YLR342W, strain FKS1, hits give low values 1 | S. cerevisiae deletion strains, locus YLR357W, strain rsc2, hits give low values 0.968 | S. cerevisiae deletion strains, locus YLR370C, strain arc18, hits give low values 1 | S. cerevisiae deletion strains, locus YLR371W, strain rom2, hits give low values 0.971 | S. cerevisiae deletion strains, locus YLR384C, strain iki3, hits give low values 1.01 | S. cerevisiae deletion strains, locus YLR418C, strain cdc73, hits give low values 0.965 | S. cerevisiae deletion strains, locus YML016C, strain PPZ1, hits give low values 0.987 | S. cerevisiae deletion strains, locus YML032C, strain rad52, hits give low values 0.981 | S. cerevisiae deletion strains, locus YML120C, strain ndi1, hits give low values 1.01 | S. cerevisiae deletion strains, locus YML124C, strain tub3, hits give low values 0.978 | S. cerevisiae deletion strains, locus YMR058W, strain fet3, hits give low values 1.01 | S. cerevisiae deletion strains, locus YMR078C, strain ctf18, hits give low values 0.976 | S. cerevisiae deletion strains, locus YMR125W, strain sto1, hits give low values 1 | S. cerevisiae deletion strains, locus YMR129W, hits give low values 1 | S. cerevisiae deletion strains, locus YMR205C, strain PFK2, hits give low values 0.982 | S. cerevisiae deletion strains, locus YMR223W, strain ubp8, hits give low values 1 | S. cerevisiae deletion strains, locus YMR231W, strain pep5, hits give low values 0.994 | S. cerevisiae deletion strains, locus YMR263W, strain SAP30, hits give low values 0.988 | S. cerevisiae deletion strains, locus YMR307W, strain GAS1, hits give low values 1.01 | S. cerevisiae deletion strains, locus YNL067W, strain RPL9B, hits give low values 0.982 | S. cerevisiae deletion strains, locus YNL071W, strain lat1, hits give low values 1.01 | S. cerevisiae deletion strains, locus YNL128W, strain TEP1, hits give low values 0.997 | S. cerevisiae deletion strains, locus YNL153C, strain GIM3, hits give low values 0.987 | S. cerevisiae deletion strains, locus YNL183C, strain NPR1, hits give low values 0.977 | S. cerevisiae deletion strains, locus YNL209W, strain ssb2, hits give low values 1 | S. cerevisiae deletion strains, locus YNL233W, strain BNI4, hits give low values 0.978 | S. cerevisiae deletion strains, locus YNL248C, strain rpa49, hits give low values 0.999 | S. cerevisiae deletion strains, locus YNL250W, strain rad50, hits give low values 0.981 | S. cerevisiae deletion strains, locus YNL271C, strain bni1, hits give low values 0.977 | S. cerevisiae deletion strains, locus YNL298W, strain CLA4, hits give low values 0.985 | S. cerevisiae deletion strains, locus YNL307C, strain MCK1, hits give low values 0.985 | S. cerevisiae deletion strains, locus YNL322C, strain KRE1 (second series), hits give low values 0.986 | S. cerevisiae deletion strains, locus YNL322C, strain KRE1, hits give low values 0.998 | S. cerevisiae deletion strains, locus YNR049C, strain mso1, hits give low values 1.01 | S. cerevisiae deletion strains, locus YNR052C, strain pop2, hits give low values 0.992 | S. cerevisiae deletion strains, locus YOL006C, strain TOP1, hits give low values 0.996 | S. cerevisiae deletion strains, locus YOL012C, strain htz1 0.886 | S. cerevisiae deletion strains, locus YOL147C, strain pex11, hits give low values 0.983 | S. cerevisiae deletion strains, locus YOR001W, strain rrp6, hits give low values 1 | S. cerevisiae deletion strains, locus YOR061W, strain CKA2, hits give low values 0.991 | S. cerevisiae deletion strains, locus YOR069W, strain VPS5, hits give low values 0.99 | S. cerevisiae deletion strains, locus YOR070C, strain gyp1, hits give low values 1 | S. cerevisiae deletion strains, locus YOR080W, strain dia2, hits give low values 0.993 | S. cerevisiae deletion strains, locus YOR083W, strain WHI5, hits give low values 0.992 | S. cerevisiae deletion strains, locus YOR106W, strain vam3, hits give low values 0.99 | S. cerevisiae deletion strains, locus YOR136W, strain idh2, hits give low values 0.993 | S. cerevisiae deletion strains, locus YOR144C, strain elg1, hits give low values 0.984 | S. cerevisiae deletion strains, locus YOR184W, strain ser1, hits give low values 0.967 | S. cerevisiae deletion strains, locus YOR231W, strain MKK1, hits give low values 1.03 | S. cerevisiae deletion strains, locus YOR265W, strain rbl2, hits give low values 1.03 | S. cerevisiae deletion strains, locus YOR270C, strain vph1, hits give low values 1.03 | S. cerevisiae deletion strains, locus YOR290C, strain snf2, hits give low values 1.03 | S. cerevisiae deletion strains, locus YOR316C, strain cot1, hits give low values 0.977 | S. cerevisiae deletion strains, locus YPL051W, strain arl3, hits give low values 1 | S. cerevisiae deletion strains, locus YPL055C, strain LGE1, hits give low values 1.01 | S. cerevisiae deletion strains, locus YPL078C, strain atp4, hits give low values 1 | S. cerevisiae deletion strains, locus YPL106C, strain sse1, hits give low values 0.977 | S. cerevisiae deletion strains, locus YPL240C, strain hsp82, hits give low values 1.01 | S. cerevisiae deletion strains, locus YPL241C, strain CIN2, hits give low values 0.992 | S. cerevisiae deletion strains, locus YPL256C, strain CLN2, hits give low values 1.03 | S. cerevisiae deletion strains, locus YPR119W, strain clb2, hits give low values 0.982 | S. cerevisiae deletion strains, locus YPR141C, strain kar3, hits give low values 0.98 | S. cerevisiae deletion strains, locus YPR163C, strain tif3, hits give low values 0.981 | S. cerevisiae deletion strains, locus YPR167C, strain met16, hits give low values 0.979 | S. cerevisiae deletion strains, strain wtn01, hits give low values 0.971 | S. cerevisiae strains, strain wild type, hits give low values 0.996
